From PubChem BioAssay AID1490 (National Center for Advancing Translational Sciences (NCATS), 2009)
About 11,000 (3.5%) of roughly 310,000 compounds were called active. Roughly 4% stayed inconclusive and do not appear here. This is one part of a sample in which actives are shown more often than they occur. The call rests on the fitted dose curve; in most records, active means well fitted inhibition curve with a large enough effect; inconclusive means small, poorly fitted or top-dose-only effect, or another doubt; inactive means no such curve, though single readings can be large or run the other way.

Each compound was assayed against 4'-phosphopantetheinyl transferase ffp (Bacillus subtilis) (UniProt Q9F4F7) (assay: qHTS Assay for Inhibitors of Bacillus subtilis Sfp phosphopantetheinyl transferase (PPTase)). Conditions: Biochemical Sfp PPTase activity.
How it was run: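 Fluorescence-quenching assay: 15 nM Sfp-PPTase preincubated 15 min at room temperature with compound, then 5 uM rhodamine-CoA and 12.5 uM BHQ-2-labelled YbbR peptide added. Fluorescence (ex 525/em 598 nm) read at start and after 30 min; difference gives rate.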
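Further: the enzyme is Sfp with the accession as filed and its product quenches rhodamine fluorescence.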
Potency means the concentration at half of the fitted maximal effect.
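Wherever largest response in the series, negative = inhibition is given: 0% = enzyme reaction without inhibitor and -100% = no enzyme wells.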

Row | Compound | largest response in the series, negative = inhibition | Potency
1 | CCOc1ccc(C(c2c(C)[nH][nH]c2=O)c2c(C)[nH][nH]c2=O)cc1OCC | 2.34% (inactive) | 
2 | CCOC(=O)c1ccc(N2C(=O)CC(N(C)Cc3ccccc3)C2=O)cc1 (stereo not drawn) | 16.2% (inactive) | 
3 | O=C(c1cc(COc2ccc(F)cc2F)on1)N1CCOCC1 | 2.39% (inactive) | 
4 | COc1ccccc1C(=O)NC(=S)Nc1ccccc1N1CCCCC1 | 5.21% (inactive) | 
5 | Cc1cc(C)c(OCC(=O)N/N=C/c2ccco2)c(C)c1 | 2.54% (inactive) | 
6 | Cc1cccc(C)c1NC(=O)COC(=O)c1ccccc1O | -13% (inactive) | 
7 | CCCCCCCC/C=C\CCCCCCCC(=O)NCC(=O)O | 8.62% (inactive) | 
8 | COC(=O)c1cccc(-n2[nH]nnc2=S)c1 |  | 15.8 µM (active)
9 | Cc1cc(=O)n2nc(N3CCCC(C(=O)NCc4cccc(Cl)c4)C3)sc2n1 (stereo not drawn) | 8.1% (inactive) | 
10 | O=C(CN1C(=O)/C(=C\c2ccccc2F)SC1=S)Nc1nc2ccccc2s1 | 5.28% (inactive) | 
11 | CCOC(=O)c1c(NC(=O)/C=C/c2ccco2)sc(C)c1C | -8.04% (inactive) | 
12 | Cc1ccc(S(=O)(=O)C(C#N)c2nc3ccccc3nc2N2CCCC2)cc1C (stereo not drawn) |  | 50.1 µM (active)
13 | Cc1cc(-c2ccc(S(=O)(=O)N3CCN(c4cccc(C(F)(F)F)c4)CC3)s2)on1 | 8.41% (inactive) | 
14 | CCOc1ccc(C(=O)COC(=O)c2ccc(-n3cnnn3)cc2)cc1 | 8.76% (inactive) | 
15 | CCN(CC)c1ccc(/C=N/Nc2nc(C)cc(C)n2)c(O)c1 | -14.7% (inactive) | 
16 | CN1CCN(C(=O)C2C3C=CC(C3)C2C(=O)O)CC1 (stereo not drawn) | -2.06% (inactive) | 
17 | Cc1cc(C)c(S(=O)(=O)c2cc(F)ccc2C)c(=O)[nH]1 | 27.3% (inactive) | 
18 | COc1ccc(N2CCN(Cc3nnc(-c4ccccc4)o3)CC2)cc1 | 2.63% (inactive) | 
19 | COc1ccc(NS(=O)(=O)c2cccc3nsnc23)cc1Cl | 13.3% (inactive) | 
20 | CC(=O)NC(C)c1nc2ccccc2n1Cc1ccccc1F (stereo not drawn) | 11% (inactive) | 
21 | CCOC(=O)N1CCN(C(=O)C(=O)Nc2sc3c(c2C#N)CC(C)(C)OC3)CC1 | -14.6% (inactive) | 

Row | Compound | largest response in the series, negative = inhibition | Potency
22 | COc1ccc(CCNC(=O)CCCCCNC(=O)N2CCn3c2nc2ccccc23)cc1OC | 4.84% (inactive) | 
23 | CC(=O)N(CCCN(C)C)c1nc2ccc(C)cc2s1 | 15.8% (inactive) | 
24 | CS(=O)(=O)c1ccc2nc(NC(=O)CN3CCCCCC3)sc2c1 | -29.2% (inactive) | 
25 | CCN(C(=O)CSc1ncn[nH]1)c1cccc2ccccc12 |  | 39.8 µM (active)
26 | COc1ccc(-c2nc3ccccc3c(=O)n2CCc2ccc(O)cc2)cc1 | -0.523% (inactive) | 
27 | Cc1ccc(-n2c(C)nnc2SCC(=O)NC2CC2)cc1 | 4.57% (inactive) | 
28 | Cc1onc(C(=O)NN)c1C(=O)N1CCN(C(c2ccccc2)c2ccccc2)CC1 | 1.91% (inactive) | 
29 | O=C1CCC([N+](=O)[O-])C(c2ccccc2Br)N1 (stereo not drawn) | 15.7% (inactive) | 
30 | N#CCC(=O)NC1CCC(CC2CCC(NC(=O)CC#N)CC2)CC1 (stereo not drawn) | -5.45% (inactive) | 
31 | Cc1ccc(NC(=O)C2CCCN2S(=O)(=O)c2cccc3cccnc23)c(C)c1 (stereo not drawn) | 10.9% (inactive) | 
32 | c1cnc(N2CCN(c3ccc4ccccc4n3)CC2)nc1 | -3.4% (inactive) | 
33 | O=C1Nc2cc(C(=O)N3CCN(c4ccc(F)cc4)CC3)ccc2NC1CSCc1cccc(F)c1 (stereo not drawn) |  | 44.7 µM (active)
34 | C=C1CCN(C(CC(C)C)C(=O)N2CCOCC2)S(=O)(=O)c2ccccc21 (stereo not drawn) | -9.91% (inactive) | 
35 | C(=N\Nc1ccc2ccccc2n1)/c1ccc2c(c1)OCO2 |  | 50.1 µM (active)
36 | CS(=O)(=O)c1sc(C(=O)NC(=S)Nc2ccc(OC(F)(F)F)cc2)c2c1C=CCC2 |  | 44.7 µM (active)
37 | CN(C(=O)c1cccc([N+](=O)[O-])c1)c1ccccc1C(=O)NCc1ccccc1 | 15.3% (inactive) | 
38 | CCn1c(SCC(=O)Nc2nccs2)nnc1-c1ccncc1 | 2.26% (inactive) | 
39 | O=C(CC(n1cncn1)C(Cl)(Cl)Cl)c1ccc([N+](=O)[O-])cc1 (stereo not drawn) |  | 44.7 µM (active)
40 | COc1ccc(-n2cc(-c3ccccc3)c3c(=S)nc[nH]c32)cc1 | 7.93% (inactive) | 
41 | COc1ccc(-c2cc(C(=O)NC(Cc3c[nH]c4ccccc34)C(=O)O)c(C)o2)cc1OC (stereo not drawn) |  | 35.5 µM (active)
42 | C=CCOC(=O)C(C(C)=O)C(NC(=O)OC)c1ccccc1 (stereo not drawn) | 17.2% (inactive) | 

Row | Compound | largest response in the series, negative = inhibition | Potency
43 | Cc1cc(F)ccc1NC(=S)NCCc1ccccc1 | 0.31% (inactive) | 
44 | Cc1cccc(C)c1NC(=S)N1CCCCCC1 | 11.7% (inactive) | 
45 | CCOC(=O)c1c(-c2ccc(-c3ccccc3)cc2)csc1NC(=O)CCC(=O)O | -8.3% (inactive) | 
46 | CC(=O)Nc1cccc(C(=O)OCN2C(=O)c3ccccc3C2=O)c1 | 7.23% (inactive) | 
47 | O=C(NCC(=O)N1CCN(c2ccccc2O)CC1)c1ccc2ccccc2c1 | 2.02% (inactive) | 
48 | Cc1ccc(NC(=O)c2c(NC(=O)CCC(=O)O)sc3c2CCCCC3)cc1 |  | 11.2 µM (active)
49 | O=C(CCC1CCCC1)N=C1SC2CS(=O)(=O)CC2N1Cc1ccccc1 (stereo not drawn) | 11.9% (inactive) | 
50 | O=C1CCCN1CCCNC(=S)Nc1ccc(F)c(Cl)c1 |  | 14.1 µM (active)
51 | Cc1ccccc1Nc1nc(-c2cccnc2)cs1 | -24.9% (inactive) | 
52 | CC(C)(COC(=O)Nc1ccccc1)COC(=O)Nc1ccccc1 | 5.47% (inactive) | 
53 | COc1cc(Cl)c(C)cc1NC(=O)CSc1nnc(-c2ccco2)n1CC(C)C |  | 44.7 µM (active)
54 | CC(C)(C)NS(=O)(=O)c1ccc(NC(=O)C2CCCO2)cc1 (stereo not drawn) | 9.67% (inactive) | 
55 | Cc1ccc(-c2nc3ccccc3[nH]c2=O)cc1 | 9.46% (inactive) | 
56 | COc1ccc(-c2cc3nc(C)c(CCC(=O)NC(C)CCc4ccco4)c(C)n3n2)c(OC)c1 (stereo not drawn) |  | 79.4 µM (active)
57 | Cc1ccc(NN=Nc2nc3c([nH]2)c(=O)n(C)c(=O)n3C)cc1 |  | 25.1 µM (active)
58 | C=CCn1c(CCc2ccc(OC(C)C)cc2)n[nH]c1=S | 14.2% (inactive) | 
59 | C/C=C/C(=O)Nc1nnc(C(C)C)s1 | -3.92% (inactive) | 
60 | CN(CC1CCCO1)S(=O)(=O)c1ccc(C(=O)Nc2ccc([N+](=O)[O-])cc2)cc1 (stereo not drawn) | -10.7% (inactive) | 
61 | CCOC(=O)C(=O)C1C(=O)Nc2ccccc21 (stereo not drawn) |  | 25.1 µM (active)
62 | CCN1/C(=C/c2ccc3ccc(C)cc3[n+]2CC)Sc2ccccc21 | -8.02% (inactive) | 
63 | Cc1c(-c2cccc(Cl)c2)nc2ccccc2c1C(=O)OCC(=O)N(C)C1CCS(=O)(=O)C1 (stereo not drawn) | 1.32% (inactive) | 
